Bioassay records deposited in PubChem by several laboratories.
Compounds with a hit are over-represented: about 4.5% of the library has one in this group of screens.
Mdm2-MdmX inh = human Mdm2/MdmX binding inhibition | SaOS-2 split-luciferase Mdm2/MdmX complementation, luminescence | AID 485346 | inhibition, % at 8 µM | O15151+Q00987 | 330,000 tested, 3% active;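 active = inhibition of at least 50% at 8 µM in the primary screen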
Target sequence (O15151 whole entry, looked up): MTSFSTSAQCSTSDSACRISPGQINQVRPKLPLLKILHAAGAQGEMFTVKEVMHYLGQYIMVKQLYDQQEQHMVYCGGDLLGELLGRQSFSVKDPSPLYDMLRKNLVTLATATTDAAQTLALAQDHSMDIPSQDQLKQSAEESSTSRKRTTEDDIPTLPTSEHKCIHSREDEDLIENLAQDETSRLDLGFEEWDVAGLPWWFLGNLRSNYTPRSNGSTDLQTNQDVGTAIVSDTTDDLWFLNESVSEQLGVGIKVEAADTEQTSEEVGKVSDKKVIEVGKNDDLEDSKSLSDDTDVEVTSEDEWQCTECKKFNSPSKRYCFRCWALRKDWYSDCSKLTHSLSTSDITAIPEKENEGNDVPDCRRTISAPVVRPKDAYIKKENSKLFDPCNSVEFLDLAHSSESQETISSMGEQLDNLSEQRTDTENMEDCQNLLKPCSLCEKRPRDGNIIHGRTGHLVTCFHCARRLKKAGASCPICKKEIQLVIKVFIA
Target sequence (Q00987 whole entry, looked up): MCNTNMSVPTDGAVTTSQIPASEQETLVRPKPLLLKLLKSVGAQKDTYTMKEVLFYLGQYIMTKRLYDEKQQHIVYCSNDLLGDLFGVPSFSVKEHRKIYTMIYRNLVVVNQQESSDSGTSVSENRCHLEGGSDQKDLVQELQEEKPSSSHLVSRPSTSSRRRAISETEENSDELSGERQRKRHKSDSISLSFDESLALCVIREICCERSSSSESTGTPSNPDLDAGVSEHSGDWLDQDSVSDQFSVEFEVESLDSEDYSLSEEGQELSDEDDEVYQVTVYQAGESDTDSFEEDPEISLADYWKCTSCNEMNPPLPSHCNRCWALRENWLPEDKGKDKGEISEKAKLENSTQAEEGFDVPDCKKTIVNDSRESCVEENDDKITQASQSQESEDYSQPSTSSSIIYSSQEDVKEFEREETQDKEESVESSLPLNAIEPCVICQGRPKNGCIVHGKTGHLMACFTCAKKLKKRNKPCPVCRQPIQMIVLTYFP
CSC inhib = blocks cancer stem cells; inhibition, % at 7.5 µM; 300,000 tested, 1.1% active; cancer stem cell-like cells viability, luminescence; AID 2717; in the data active = inhibition above about 75%; tested in HMLE shEcad cells
697 NFkB inh = lowers PMA/ionomycin-induced NF-kB signal in 697 B cells; 697 B-cell NF-kB luciferase reporter, 16 h; inhibition, % at 4 µM; 330,000 tested, 0.33% active; in the data active = inhibition above about 35%
aSyn 5UTR inh = MLPCN primary screen, SNCA 5' untranslated region. alpha-synuclein 5'UTR reporter, inhibitor activity. inhibition, % (tested at 7.5 µM). 300,000 tested, 0.82% active; in the data active = inhibition above about 60%;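 note: H4 neuroglioblastoma cells stably carrying SNCA 5'UTR luciferase fusion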
Jurkat NFkB inh = inhibitors of the PMA/ionomycin-induced NF-kB reporter in Jurkat cells; inhibition, % at 4 µM; 330,000 tested, 0.53% active; PMA/ionomycin-induced NF-kB luciferase reporter, luminescence; AID 435003; in the data active = inhibition above about 50%
Gli-Sufu antag = antagonists of Gli-Sufu signaling; Sufu-KO-LIGHT fibroblasts, Gli luciferase reporter luminescence; inhibition, % at 5 µM; 340,000 tested, 0.74% active; AID 588413;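 active = inhibition above about 55%, limit read from the data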
Mdm2 MdmX conf = confirmation of human Mdm2/MdmX interaction inhibitors; Mdm2-MdmX binding, luminescent assay; shares compounds with Mdm2-MdmX inh; inhibition, % at 8 µM; 10,000 tested, 55% active; in the data active = inhibition above about 40%
Full FLuc ctr = inhibits full-length luciferase, flagging false Mdm2/MdmX hits | shares compounds with Mdm2-MdmX inh | SaOS-2 full-length luciferase counterscreen, luminescence | inhibition, % at 8 µM | 6,200 tested, 77% active | AID 504607;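 active = mean inhibition at 8 µM reaching about 37%, which flags the compound as non-specific, limit read from the data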;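 note: p53-null SaOS-2 cells with luciferase driven by a doxycycline-inducible promoter; compound on cells about two nights before reading with doxycycline added after day one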
Of the large screens only hits and unclear results are named; the others gave an inactive call (follow-up assays come after a bar, where shown).

NNc1nc2c(-c3cccc(C(F)(F)F)c3)nnn2c2ccccc12	Mdm2-MdmX inh 56.0 | Mdm2 MdmX conf inactive
COc1nc(NC2OC(CO)C(O)C(O)C2O)c(N)c(=O)[nH]1 (stereo not drawn)	none (no result: Mdm2-MdmX inh, CSC inhib, 697 NFkB inh, aSyn 5UTR inh, Jurkat NFkB inh)
Cc1ccc(S(=O)(=O)CCC(=O)N(CCCN2CCOCC2)c2nc3ccccc3s2)cc1	Mdm2-MdmX inh 63.8 | Mdm2 MdmX conf inactive
CCN1C(=O)[C@H]2[C@@H](c3ccc(-c4ccc(OC)cc4)c(OC)c3)N3CCCC[C@@]3(C(=O)OC)[C@H]2C1=O	none
Cc1cccc(OCC(=O)O/N=C(\N)c2ccc(Br)cc2)c1	none
COc1ccc(C(=O)Nc2cc([N+](=O)[O-])ccc2N2CCN(C)CC2)cc1	none
C[C@H]1CN([C@@H](C)CO)C(=O)Cc2cc(NC(=O)CCC(F)(F)F)ccc2O[C@H]1CN(C)S(=O)(=O)c1ccc(Cl)cc1	Mdm2-MdmX inh 55.4 (no result: CSC inhib, aSyn 5UTR inh) | Mdm2 MdmX conf 49.6 | Full FLuc ctr 64.6
CCC(CC)NCc1ccc2c(c1)c1ccccc1n2CC	Mdm2-MdmX inh 57 | Mdm2 MdmX conf 43 | Full FLuc ctr 65
Cc1cc(=O)[nH]c(N=N/C(=N/Nc2ccccc2C)c2ccccc2)n1	Mdm2-MdmX inh 69, aSyn 5UTR inh 82 | Mdm2 MdmX conf 82 | Full FLuc ctr 49
COc1ccc(C(=O)CCN2CCCCCC2)cc1	none
Cc1ccnc(NC(=O)Cc2ccc(-c3ccccc3)cc2)c1	Mdm2-MdmX inh 91 | Mdm2 MdmX conf 94 | Full FLuc ctr 145
O=C(CC1SC(N2CCOCC2)=NC1=O)Nc1cc([N+](=O)[O-])ccc1Cl (stereo not drawn)	none
CCN(CC)CCn1c2c(c(SCC(=O)Nc3ccc(C(C)C)cc3)nc1=O)CCCC2	none
O=C(CCc1c[nH]c2ccccc12)Nc1ncccc1O	none
CCN1C(=O)C2(Nc3ccccc3-c3nc4ccccc4n32)c2cc(OC)ccc21 (stereo not drawn)	Mdm2-MdmX inh 66.4 | Mdm2 MdmX conf 95.8 | Full FLuc ctr inactive
N/C(=N\OC(=O)c1ccc2ccccc2c1)c1ccccc1Cl	Mdm2-MdmX inh 100.3 | Mdm2 MdmX conf 68.0 | Full FLuc ctr 77.5
CN(CC(=O)Nc1ccc(C#N)cc1)Cc1ccc(Cl)cc1	none
Cc1nc2sc(C(N)=O)c(N)c2c2c1CCCC2	Mdm2-MdmX inh 87 | Mdm2 MdmX conf 89 | Full FLuc ctr 49
O=C(CCCN1C(=O)/C(=C/c2ccccc2Cl)SC1=S)N1CCOCC1	none
CCCCNC(=O)C(C1CCCCC1)N(CCN(C)C)C(=O)CCCN1C(=O)NC(c2ccc(-c3ccccc3)cc2)C(C(=O)OCc2ccccc2)=C1C (stereo not drawn)	Mdm2-MdmX inh 96.9 (no result: CSC inhib, aSyn 5UTR inh, Jurkat NFkB inh, Gli-Sufu antag) | Mdm2 MdmX conf 56.6 | Full FLuc ctr inactive
Cc1ccc(-c2csc(NC(=O)C[n+]3cc(-c4ccc(C)cc4)n4c3CCC4)n2)cc1	Mdm2-MdmX inh 56 | Mdm2 MdmX conf inactive
O=C(CN1C(=O)/C(=C\c2cccc(Cl)c2)Oc2ccccc21)N1CCN(c2ccccn2)CC1	Mdm2-MdmX inh 65 (no result: Gli-Sufu antag) | Mdm2 MdmX conf inactive
Cc1cccc(C(=O)Nc2ccccc2SCC2CSc3nc4ccccc4c(=O)n32)c1 (stereo not drawn)	Mdm2-MdmX inh 62.9 | Mdm2 MdmX conf 44.0 | Full FLuc ctr 107.1
CC(C)(C)NC(=O)C[C@H]1C[C@H](C(=O)N2CCCCC2)[C@@]2(CCc3ccccc3)c3[nH]c4ccc(Cl)cc4c3CCN2C1=O	Mdm2-MdmX inh 51.8 (no result: CSC inhib, aSyn 5UTR inh, Jurkat NFkB inh) | Mdm2 MdmX conf inactive | Full FLuc ctr 73.2
COc1ccc2oc(C(=O)Nc3nc(-c4ccccn4)cs3)c(C)c2c1	Mdm2-MdmX inh 60 | Mdm2 MdmX conf 59 | Full FLuc ctr 69
COc1cccc(C(=O)Nc2cccc(-c3nnc(-c4ccccc4)o3)c2)c1	none
CN1C(=O)CC(NNC(=O)c2ccccc2)C1=O (stereo not drawn)	none
COc1ccc2c(c1)-c1c(ssc1=S)C(C)(C)N2S(=O)(=O)c1ccc(C)cc1	Mdm2-MdmX inh 58.0 | Mdm2 MdmX conf 46.1 | Full FLuc ctr 61.3
O=S(Cc1ccc(Br)cc1)Cc1nnc(SCc2c(F)cccc2Cl)n1-c1ccccc1 (stereo not drawn)	none
c1ccc(-c2sc3ccccc3c2-c2ccc(OCCN3CCCCC3)cc2)cc1	none (no result: aSyn 5UTR inh)
Cc1cccc(-n2c(=O)[nH]c3c(C(N)=O)nc(-c4ccccc4Cl)nc32)c1	none
O=C1CN(C(=O)c2ccc(Cl)c(S(=O)(=O)N3CCc4ccccc43)c2)c2ccccc2N1	Mdm2-MdmX inh 85.5 | Mdm2 MdmX conf 78.0 | Full FLuc ctr 64.1
CCN(CC)CCn1c2ccccc2c2nc3ccc([N+](=O)[O-])cc3cc21	Mdm2-MdmX inh 78.2 | Mdm2 MdmX conf 76.7 | Full FLuc ctr 57.2
COc1cc2oc(=O)cc(-c3cccc(-c4cccc(C)c4)c3)c2c(OC)c1OC	Mdm2-MdmX inh 62 (no result: CSC inhib, aSyn 5UTR inh, Jurkat NFkB inh) | Mdm2 MdmX conf inactive
Cc1cccc[n+]1CCCCCCCCCC[n+]1ccccc1C	none
COc1cc(C(CCN2CCCC2)c2c(OC)cc(OC)c3c(-c4ccccc4)cc(=O)oc23)cc(OC)c1OC (stereo not drawn)	Mdm2-MdmX inh 77.6 | Mdm2 MdmX conf inactive
COc1ccc(/C=C2\SC(=S)N(CCCC(=O)Nc3cc(C)on3)C2=O)cc1OC	none
Cc1[nH]c2ccccc2c1C1=NNC(=Nc2ccc(F)cc2)SC1	none
CC(C)N1CCN(Cc2cc3ccccc3[nH]2)CC1CCO (stereo not drawn)	none
COc1cccc2cc(C(N)=O)/c(=N/NC(=O)COc3ccc(Cl)cc3)oc12	none (no result: Gli-Sufu antag)
CCNS(=O)(=O)c1ccc(CCC(=O)NCc2ccc3c(c2)OCO3)cc1	none
CCOC(=O)C(=CNc1cc(OC)ccc1-n1cccc1)C(=O)OCC	none
Cc1ccc(C(=O)c2cnc3ccccc3c2-c2ccccc2)cc1	Mdm2-MdmX inh 55.8 | Mdm2 MdmX conf inactive
CCC/C(O)=C1\C(=O)CC(c2ccccc2)CC1=NCCc1c(C)[nH]c2ccccc12 (stereo not drawn)	none
CN(Cc1ccc(F)cc1)C(=O)CNC(=O)c1ccc2c(c1)OCO2	none
O=C(Nc1ccccc1SCC1CSc2nc3ccccc3c(=O)n21)c1cccc(Cl)c1 (stereo not drawn)	Mdm2-MdmX inh 77.2 | Mdm2 MdmX conf 55.0 | Full FLuc ctr 42.6
CCn1c(=O)cc(OCC(=O)NCc2ccco2)c2ccccc21	none
Cc1ccc(Sc2nnc(Cc3ccccc3)c3ccccc23)cc1	Mdm2-MdmX inh 53.3 | Mdm2 MdmX conf inactive
COc1ccc(Cn2c(SCc3cc(C)ccc3C)nc3cc(OC)c(OC)cc3c2=N)cc1	Mdm2-MdmX inh 84, CSC inhib 142, aSyn 5UTR inh inconclusive | Mdm2 MdmX conf 100 | Full FLuc ctr 51
Cn1cc(-c2cc(C(=O)O)on2)cn1	none (no result: CSC inhib)
CCN1CCN(c2cc(C)c3cc(NC(=S)N4CCN(c5ccc(F)cc5)CC4)ccc3n2)CC1	Mdm2-MdmX inh 96.5, CSC inhib inconclusive | Mdm2 MdmX conf 45.4 | Full FLuc ctr 52.4
